Laboratory results published in PubChem BioAssay (Tox21).
Results filed as inconclusive are left out. A call without a number means that no potency is given here. Some compounds were tested as several samples or in several runs, with calls that do not always agree. Active and inactive are the calls of the source. Unless noted, the call rests on the fitted dose curve; in most records, active means well fitted curve in the direction sought with a large enough effect in the repeat runs; inconclusive means weak or mixed curves; inactive means flat fitted curve, though single readings scatter. Residues, ends and D or L forms follow the SMILES beside them.

Columns and labels:
[1] = qHTS assay to test for compound auto fluorescence at 535 nm (green) in HEK293 cells (AID 720680)
[2] = qHTS assay to test for compound auto fluorescence at 460 nm (blue) in HEK293 cell free culture (AID 720681)
How it was run: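 Test compounds were pinned into cell-free culture medium (DMEM with 10% FBS) and fluorescence was read directly at Ex/Em 405/460 nm. Signals were expressed as fluorescence equivalents of triamterene, with DMSO vehicle as control.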

[3] = qHTS assay to test for compound auto fluorescence at 535 nm (green) in HEK293 cell free culture (AID 720682)
How it was run: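 Cell-free medium (DMEM, 10% FBS) receives compound or DMSO by pintool. Plate read directly at Ex 485/Em 535 nm. Signal converted to fluorescein equivalency.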

[4] = qHTS assay to test for compound auto fluorescence at 590 nm (red) in HEK293 cell free culture (AID 720683)
How it was run: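 Tox21 10K library compounds were pinned into cell-free DMEM with 10% FBS and fluorescence was read at excitation 540 nm. Activity is expressed as Rose Bengal sodium equivalency.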

[5] = qHTS assay to test for compound auto fluorescence at 590 nm (red) in HepG2 cell free culture (AID 720684)
How it was run: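 Readout: intrinsic compound fluorescence at 590 nm emission after 540 nm excitation, scaled to Rose Bengal sodium. Matrix was cell-free MEM with 10% FBS; DMSO vehicle wells served as control.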

[6] = qHTS assay to test for compound auto fluorescence at 460 nm (blue) in HepG2 cell free culture (AID 720685)
How it was run: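 Cell-free plates of MEM plus 10% FBS received 23 nL compound or DMSO vehicle; blue-channel (405/460 nm) intensity scored against triamterene as reference fluorophore.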

[7] = qHTS assay to test for compound auto fluorescence at 535 nm (green) in HepG2 cell free culture (AID 720686)
[8] = qHTS assay to test for compound auto fluorescence at 460 nm (blue) in HepG2 cells (AID 720687)
How it was run: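 Cells (2,000/well in MEM with 10% FBS) attached overnight at 37 C, then were exposed to compound or DMSO for 1 hr at 37 C, 5% CO2. Fluorescence read at Ex/Em 405/460 nm, expressed as triamterene-equivalent signal.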

[9] = biological target: Glucocorticoid receptor (Homo sapiens) (UniProt P04150); assay: qHTS assay to identify small molecule agonists of the glucocorticoid receptor (GR) signaling pathway (AID 720691; active means well fitted activation curve with a large enough effect in the signal ratio in the repeat runs, not every such curve was filed as active; the % refers to the signal ratio; further: potency means the concentration at half of the fitted maximal effect)
Glucocorticoid receptor (Homo sapiens), sequence (P04150 whole entry, looked up): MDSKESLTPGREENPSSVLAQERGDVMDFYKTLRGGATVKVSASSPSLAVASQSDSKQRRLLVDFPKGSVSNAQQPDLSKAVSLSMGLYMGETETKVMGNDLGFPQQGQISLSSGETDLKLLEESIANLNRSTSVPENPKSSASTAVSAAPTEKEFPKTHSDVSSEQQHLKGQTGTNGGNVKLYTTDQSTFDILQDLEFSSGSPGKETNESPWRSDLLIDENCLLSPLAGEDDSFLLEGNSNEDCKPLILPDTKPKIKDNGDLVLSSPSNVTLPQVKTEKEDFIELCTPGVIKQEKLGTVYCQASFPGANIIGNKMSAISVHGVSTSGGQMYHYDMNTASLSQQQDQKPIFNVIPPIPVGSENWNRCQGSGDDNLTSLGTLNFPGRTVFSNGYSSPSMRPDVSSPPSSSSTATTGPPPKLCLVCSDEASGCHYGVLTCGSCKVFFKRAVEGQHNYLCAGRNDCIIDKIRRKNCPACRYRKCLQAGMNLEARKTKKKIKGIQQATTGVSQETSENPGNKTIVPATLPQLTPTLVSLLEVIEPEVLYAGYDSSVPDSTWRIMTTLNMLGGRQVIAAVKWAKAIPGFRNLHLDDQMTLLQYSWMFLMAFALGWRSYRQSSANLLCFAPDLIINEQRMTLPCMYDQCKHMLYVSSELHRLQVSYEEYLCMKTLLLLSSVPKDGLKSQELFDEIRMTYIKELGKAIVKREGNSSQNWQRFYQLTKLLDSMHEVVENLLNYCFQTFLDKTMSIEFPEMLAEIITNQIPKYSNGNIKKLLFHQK
How it was run: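 Agonist-mode qHTS in HeLa cells stably expressing a glucocorticoid-response-element beta-lactamase reporter. Fluorescence intensity read with FRET substrate (2 h, room temperature) after 18 h compound treatment at 37 C.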

[10] = biological target: Glucocorticoid receptor (Homo sapiens) (UniProt P04150); assay: qHTS assay to identify small molecule antagonists of the glucocorticoid receptor (GR) signaling pathway (AID 720692; active means well fitted inhibition curve with a large enough effect in the signal ratio in the repeat runs, not every such curve was filed as active; the % refers to the signal ratio)
How it was run: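 Inhibition of dexamethasone-driven (5 nM final) beta-lactamase expression was measured in GRE-reporter HeLa cells over 18 h at 37C. Fluorescence was read after 2 h with the B/G FRET substrate at room temperature.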

Cn1c(=O)c2[nH]cnc2n(C)c1=O
outcome [1]: inactive
outcome [2]: inactive
outcome [3]: inactive
outcome [4]: inactive
outcome [5]: inactive
outcome [6]: inactive
outcome [7]: inactive
outcome [8]: inactive

Cc1ccccc1C(OCCN(C)C)c1ccccc1 (stereo unspecified)
outcome [1]: inactive
outcome [2]: inactive
outcome [3]: inactive
outcome [4]: inactive
outcome [5]: inactive
outcome [6]: inactive
outcome [7]: inactive
outcome [8]: inactive
Potency [9]: inactive

O=C(c1ccccc1)C(O)c1ccccc1 (stereo unspecified)
outcome [1]: inactive
outcome [2]: inactive
outcome [3]: inactive
outcome [4]: inactive
outcome [5]: inactive
outcome [7]: inactive
Potency [9]: inactive
outcome [10]: inactive

COC(=O)[C@H](Cc1ccccc1)NC(=O)[C@@H](N)CC(=O)O (H-Asp-Phe-OMe)
outcome [1]: inactive
outcome [2]: inactive
outcome [3]: inactive
outcome [4]: inactive
outcome [5]: inactive
outcome [7]: inactive
Potency [9]: inactive
outcome [10]: inactive

Cc1cc(=O)[nH]c(=S)[nH]1
outcome [1]: inactive
outcome [2]: inactive
outcome [3]: inactive
outcome [4]: inactive
outcome [5]: inactive
outcome [7]: inactive
outcome [8]: inactive
Potency [9]: 23.9 µM (active) and inactive
outcome [10]: inactive

COc1c2occc2cc2ccc(=O)oc12
outcome [1]: inactive
outcome [2]: inactive
outcome [3]: inactive
outcome [4]: inactive
outcome [5]: inactive
outcome [7]: inactive
outcome [8]: inactive
Potency [9]: inactive
outcome [10]: inactive

CC(O)C(=O)O (stereo unspecified)
outcome [1]: inactive
outcome [2]: inactive
outcome [3]: inactive
outcome [4]: inactive
outcome [5]: inactive
outcome [7]: inactive
outcome [8]: inactive

O=C(O)c1cc(N=Nc2ccc(S(=O)(=O)Nc3ccccn3)cc2)ccc1O
outcome [1]: inactive
outcome [2]: inactive
outcome [3]: inactive
outcome [4]: inactive
outcome [5]: inactive
outcome [7]: inactive
outcome [8]: inactive
Potency [9]: inactive
outcome [10]: inactive

Cc1noc(NS(=O)(=O)c2ccc(N)cc2)c1C
outcome [1]: inactive
outcome [2]: inactive
outcome [3]: inactive
outcome [4]: inactive
outcome [5]: inactive
outcome [7]: inactive
outcome [8]: inactive

CNC[C@H](O)c1cccc(O)c1
outcome [1]: inactive
outcome [2]: inactive
outcome [3]: inactive
outcome [4]: inactive
outcome [5]: inactive
outcome [7]: inactive

O=C(O)CCC(=O)O
outcome [1]: inactive
outcome [2]: inactive
outcome [3]: inactive
outcome [4]: inactive
outcome [5]: inactive
outcome [7]: inactive

C/C=C/c1ccc(OC)cc1
outcome [1]: inactive
outcome [2]: inactive
outcome [3]: inactive
outcome [4]: inactive
outcome [5]: inactive
outcome [7]: inactive
outcome [8]: inactive

CCCCOC(=O)CC(CC(=O)OCCCC)(OC(C)=O)C(=O)OCCCC
outcome [1]: inactive
outcome [2]: inactive
outcome [3]: inactive
outcome [4]: inactive
outcome [5]: inactive
outcome [7]: inactive
outcome [8]: inactive
Potency [9]: inactive
outcome [10]: inactive

CC(=O)Nc1nnc(S(N)(=O)=O)s1
outcome [1]: inactive
outcome [2]: inactive
outcome [3]: inactive
outcome [4]: inactive
outcome [5]: inactive
outcome [7]: inactive
Potency [9]: inactive
outcome [10]: inactive

O=C(O)CS
outcome [1]: inactive
outcome [2]: inactive
outcome [3]: inactive
outcome [4]: inactive
outcome [5]: inactive
outcome [7]: inactive
Potency [9]: inactive
outcome [10]: inactive

CC(O)CN(CCN(CC(C)O)CC(C)O)CC(C)O (stereo unspecified)
outcome [1]: inactive
outcome [2]: inactive
outcome [3]: inactive
outcome [4]: inactive
outcome [5]: inactive
outcome [7]: inactive
outcome [8]: inactive
Potency [9]: inactive
outcome [10]: inactive

Nc1ccc(S(=O)(=O)c2ccc(N)cc2)cc1
outcome [1]: inactive
outcome [2]: inactive
outcome [3]: inactive
outcome [4]: inactive
outcome [5]: inactive
outcome [7]: inactive

NC(N)=O
outcome [1]: inactive
outcome [2]: inactive
outcome [3]: inactive
outcome [4]: inactive
outcome [5]: inactive
outcome [7]: inactive

O=C(O)CCCCC(=O)O
outcome [1]: inactive
outcome [2]: inactive
outcome [3]: inactive
outcome [4]: inactive
outcome [5]: inactive
outcome [7]: inactive
outcome [8]: inactive
Potency [9]: inactive
outcome [10]: inactive

O=C(O)c1cccc([N+](=O)[O-])c1
outcome [1]: inactive
outcome [2]: inactive
outcome [3]: inactive
outcome [4]: inactive
outcome [5]: inactive
outcome [7]: inactive
outcome [8]: inactive
Potency [9]: inactive
outcome [10]: inactive

C[C@]12C=CC(=O)C=C1CC[C@@H]1[C@@H]2[C@@H](O)C[C@@]2(C)[C@H]1CC[C@]2(O)C(=O)CO
outcome [1]: inactive
outcome [2]: inactive
outcome [3]: inactive
outcome [4]: inactive
outcome [5]: inactive
outcome [7]: inactive

C1N2CN3CN1CN(C2)C3
outcome [1]: inactive
outcome [2]: inactive
outcome [3]: inactive
outcome [4]: inactive
outcome [5]: inactive
outcome [7]: inactive
outcome [8]: inactive

O=NO
outcome [1]: inactive
outcome [2]: inactive
outcome [3]: inactive
outcome [4]: inactive
outcome [5]: inactive
outcome [7]: inactive
outcome [8]: inactive

Oc1ccc(/C=C/c2cc(O)cc(O)c2)cc1
outcome [1]: inactive
outcome [2]: inactive
outcome [3]: inactive
outcome [4]: inactive
outcome [5]: inactive
outcome [7]: inactive
outcome [8]: inactive

NC(N)=NC(=O)c1nc(Cl)c(N)nc1N
outcome [1]: inactive
outcome [2]: inactive
outcome [3]: inactive
outcome [4]: inactive
outcome [5]: inactive
outcome [7]: inactive
outcome [8]: inactive
Potency [9]: inactive
outcome [10]: inactive

CC(C)[C@@H]1CC[C@@H](C)C[C@H]1O
outcome [1]: inactive
outcome [2]: inactive
outcome [3]: inactive
outcome [4]: inactive
outcome [5]: inactive
outcome [7]: inactive

CCCN(CCC)S(=O)(=O)c1ccc(C(=O)O)cc1
outcome [1]: inactive
outcome [2]: inactive
outcome [3]: inactive
outcome [4]: inactive
outcome [5]: inactive
outcome [7]: inactive
outcome [8]: inactive
Potency [9]: inactive
outcome [10]: inactive

CCC1(c2ccccc2)C(=O)NCNC1=O
outcome [1]: inactive
outcome [2]: inactive
outcome [3]: inactive
outcome [4]: inactive
outcome [5]: inactive
outcome [7]: inactive
Potency [9]: inactive
outcome [10]: inactive

O=C1NC(=O)c2ccccc21
outcome [1]: inactive
outcome [2]: inactive
outcome [3]: inactive
outcome [4]: inactive
outcome [5]: inactive
outcome [7]: inactive
outcome [8]: inactive

CC1(C)[C@@H]2CC[C@@]1(C)C(=O)C2
outcome [1]: inactive
outcome [2]: inactive
outcome [3]: inactive
outcome [4]: inactive
outcome [5]: inactive
outcome [7]: inactive
Potency [9]: inactive
outcome [10]: inactive

COc1ccc2[nH]cc(CCNC(C)=O)c2c1
outcome [1]: inactive
outcome [2]: inactive
outcome [3]: inactive
outcome [4]: inactive
outcome [5]: inactive
outcome [7]: inactive
Potency [9]: inactive
outcome [10]: inactive

N=C(N)c1ccc(OCCCCCOc2ccc(C(=N)N)cc2)cc1
outcome [1]: inactive
outcome [2]: inactive
outcome [3]: inactive
outcome [4]: inactive
outcome [5]: inactive
outcome [7]: inactive
Potency [9]: inactive

CC(C)(Oc1ccc(C2CC2(Cl)Cl)cc1)C(=O)O (stereo unspecified)
outcome [1]: inactive
outcome [2]: inactive
outcome [3]: inactive
outcome [4]: inactive
outcome [5]: inactive
outcome [7]: inactive
Potency [9]: inactive
outcome [10]: inactive

O=C(C1CCCCC1)N1CC(=O)N2CCc3ccccc3C2C1 (stereo unspecified)
outcome [1]: inactive
outcome [2]: inactive
outcome [3]: inactive
outcome [4]: inactive
outcome [5]: inactive
outcome [7]: inactive
outcome [8]: inactive
Potency [9]: inactive
outcome [10]: inactive

CCCCC(CC)COC(=O)/C=C/c1ccc(OC)cc1 (stereo unspecified)
outcome [1]: inactive
outcome [2]: inactive
outcome [3]: inactive
outcome [4]: inactive
outcome [5]: inactive
outcome [7]: inactive
Potency [9]: inactive
outcome [10]: inactive

NNC(=O)c1ccncc1
outcome [1]: inactive
outcome [2]: inactive
outcome [3]: inactive
outcome [4]: inactive
outcome [5]: inactive
outcome [7]: inactive
outcome [8]: inactive
Potency [9]: inactive
outcome [10]: inactive

Nc1ccc(O)c(C(=O)O)c1
outcome [1]: inactive
outcome [2]: inactive
outcome [3]: inactive
outcome [4]: inactive
outcome [5]: inactive
outcome [7]: inactive
Potency [9]: inactive
outcome [10]: inactive

CCCCC1C(=O)N(c2ccccc2)N(c2ccccc2)C1=O
outcome [1]: inactive
outcome [2]: inactive
outcome [3]: inactive
outcome [4]: inactive
outcome [5]: inactive
outcome [7]: inactive
Potency [9]: inactive
outcome [10]: inactive
